This is a sample that favours compounds with a hit; in the whole collection about 6.8% have one here.
C diff growth: inhibitors of Clostridium difficile growth; Clostridium difficile clinical isolate growth, OD600, 24 h; hits give low values; growth activity, negative = inhibition, % at 16 µg/mL (by protocol); 86,000 tested, 0.25% active; AID 1259249;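 active = mean growth activity at or below -80% and every replicate also at or below -80%; inconclusive = mean at or below -80% but some replicate above -80%; inactive = mean growth activity above -80%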;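 also: 0% = DMSO wells and -100% = levofloxacin 16 µg/mL wells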
T cruzi growth-1: blocks T. cruzi growth in NIH3T3 culture | inhibition, % at 8.34 µM | 77,000 tested, 5.9% active | T. cruzi beta-gal in NIH3T3, GalScreen luminescence, 90 h;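 active = mean inhibition above about 93%, with at least 55% of replicates each passing it, limit read from the data, passing the limit was not always enough; inconclusive = only one of those two conditions holds; inactive = neither condition holds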
Pf Dd2 inh: blocks growth of Plasmodium falciparum Dd2 parasites; P. falciparum Dd2 growth, SYBR Green, 72 h; hits give low values; activity change, % at 10 µM; 94,000 tested, 2.3% active; in the data active = activity change below about -80%; inconclusive = no clear call, values can overlap the other calls
T cruzi growth-2: inhibitors of T. cruzi proliferation | 5,600 tested, 72% active | T. cruzi beta-gal in NIH3T3, GalScreen luminescence, 90 h | shares compounds with T cruzi growth-1 | inhibition, % at 8.35 µM;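 active = mean replicate inhibition above about 95% and at least 55% of replicates individually reaching it, limit read from the data; inconclusive = only one of the two criteria is met; inactive = neither criterion is met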
T cruzi growth-3: blocks T. cruzi growth in NIH3T3 host cells; 5,600 tested, 21% active; shares compounds with T cruzi growth-1; inhibition, % at 2.09 µM; T. cruzi beta-gal in NIH3T3, GalScreen luminescence, 90 h;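 active = mean inhibition above about 95%, with at least 55% of replicates also reaching it, limit read from the data; inconclusive = meets just one of the two conditions; inactive = meets neither condition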;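 also: plate controls were neutral control median for no effect and positive control median for full effect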
NIH3T3 tox: cytotoxicity in mouse NIH/3T3 fibroblasts | shares compounds with T cruzi growth-1 | cytotoxicity (signal decrease), % at 8.35 µM | NIH/3T3 viability, CellTiter-Glo ATP luminescence, 90 h | 5,600 tested, 14% active;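 active = mean signal decrease across replicates above about 35% based on untreated-well scatter, with enough replicates individually passing, limit read from the data; inconclusive = no rule stated though some were filed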;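 also: 0% = median of neutral control wells and 100% = median of positive control wells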
NIH3T3 tox 2: cytotoxicity in mouse NIH/3T3 fibroblasts; shares compounds with T cruzi growth-1; NIH/3T3 viability, CellTiter-Glo ATP luminescence, 90 h; inhibition, % at 24.9 µM; 5,600 tested, 56% active;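 active = mean loss of cell viability signal at or above a set limit, and enough replicates individually reaching it; inconclusive = meets only the mean limit or only the replicate share; inactive = meets neither condition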;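 also: 0% = median of neutral control wells and 100% = median of positive control wells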
The depositor's hits bear a star; ? = inconclusive; / = no result shown; ! = not confirmed by another sample.

SMILES	C diff growth	T cruzi growth-1	Pf Dd2 inh	T cruzi growth-2	T cruzi growth-3	NIH3T3 tox	NIH3T3 tox 2
CN(C)c1ccc2c(c1)[C@H]1C[C@@H](CC(=O)N3CCc4ccccc4C3)O[C@@H](CO)[C@H]1O2	-1	45	-47	/	/	/	/
N#C[C@@H]1[C@@H](c2ccccc2)[C@@H](CO)N1C(=O)c1ccc2c(c1)OCO2	-6	9	32	/	/	/	/
CNC[C@H]1Oc2ccc(NS(=O)(=O)c3ccc(Cl)cc3)cc2C(=O)N([C@@H](C)CO)C[C@H]1C	2	/	17	/	/	/	/
Cc1cccc(-c2ccc([C@H]3[C@H]4CN(C(=O)NC(C)C)CCCCN4[C@H]3CO)cc2)c1	-7	99*	18	45	8	1	12
CN1C(=O)c2cc(NC(=O)c3cccc(F)c3)ccc2OC[C@H]2O[C@H](CC(=O)O)CC[C@@H]21	-5	19	4	/	/	/	/
CNC[C@H]1OCCCC[C@H](C)Oc2ccc(NC(=O)Nc3ccc4c(c3)OCO4)cc2C(=O)N([C@H](C)CO)C[C@@H]1C	4	41	19	/	/	/	/
C/C=C/c1ccc([C@@H]2[C@@H](C#N)N(c3nc(CC)cs3)[C@@H]2CO)cc1	1	21	6	/	/	/	/
C[C@@H]1CCCCO[C@H](CN(C)C(=O)Nc2cccc3ccccc23)[C@@H](C)CN([C@@H](C)CO)C(=O)c2cc(NC(=O)Cc3ccccc3)ccc2O1	5	83	-69	/	/	/	/
COc1cccc(-c2ccc([C@@H]3[C@H](C#N)N(C(=O)Cc4ccccc4)[C@H]3CO)cc2)c1	9	?	-32	111*	55	7	33*
CN1C(=O)c2cc(NS(=O)(=O)c3ccccc3Cl)ccc2OC[C@@H]2O[C@H](CC(=O)O)CC[C@H]21	1	-7	9	/	/	/	/
COc1ccc2c3c([nH]c2c1)[C@H](CO)N(Cc1ccccc1)CC31CN(C(C)=O)C1	-2	/	-73	/	/	/	/
COc1cccc(S(=O)(=O)N(C)C[C@@H]2Oc3ncc(C#CCN(C)C)cc3C(=O)N([C@H](C)CO)C[C@H]2C)c1	1	96*!	-2	?	84	13	17
CNC[C@@H]1Oc2ncc(C#CC3CCCCC3)cc2C(=O)N([C@H](C)CO)C[C@@H]1C	11	/	-3	/	/	/	/
C[C@@H]1CN([C@@H](C)CO)C(=O)c2cc(NC(=O)Nc3ccc(F)cc3)ccc2O[C@@H](C)CCCCO[C@H]1CN(C)C(=O)c1ccccc1	7	68	54	/	/	/	/
Cc1ccccc1-c1ccc2c(c1)O[C@H](CN(C)C(=O)Nc1ccccc1)[C@@H](C)CN([C@@H](C)CO)S2(=O)=O	-10	92*	-41	102*	56	?	64*
C[C@H](CO)N1C[C@H](C)[C@H](CN(C)S(=O)(=O)c2ccccc2C#N)OCc2ccccc2-c2c(n(C)c3ccccc23)C1=O	-3	108*	-43	?	59	16	46*
COc1ccc(NC(=O)N(C)C[C@@H]2Oc3c(NC(=O)CCCCCC(=O)Nc4ccccc4N)cccc3C(=O)N([C@@H](C)CO)C[C@@H]2C)cc1	-1	/	-61	/	/	/	/
CC(C)NC(=O)Nc1ccc2c(c1)C(=O)N([C@@H](C)CO)C[C@H](C)[C@H](CN(C)Cc1ccc(Cl)c(Cl)c1)O2	0	2	-2	/	/	/	/
COc1ccc2c3c([nH]c2c1)[C@@H](CO)N(S(=O)(=O)c1cn(C)cn1)CC31CCN(Cc2ccccc2)CC1	/	/	11	/	/	/	/
C[C@@H]1CN([C@@H](C)CO)C(=O)Cc2cc(NC(=O)Nc3ccc4c(c3)OCO4)ccc2O[C@H]1CN(C)Cc1ccc(C(=O)Nc2ccccc2N)cc1	6	47	-14	/	/	/	/
O=C(Nc1ccc(Cl)cc1)N[C@H]1CC[C@@H](CCNC(=O)c2ccccc2F)O[C@@H]1CO	-5	142*	-8	36	14	-9	-18
C[C@@H]1CN([C@H](C)CO)C(=O)c2cccc(NS(=O)(=O)c3ccccc3)c2O[C@@H]1CN(C)C(=O)Nc1ccc(F)cc1	6	-36	27	/	/	/	/
COc1cccc(NC(=O)N(C)C[C@@H]2Oc3ncc(C#Cc4ccncc4)cc3C(=O)N([C@@H](C)CO)C[C@H]2C)c1	0	/	2	/	/	/	/
CO[C@@H]1CN(C)C(=O)c2cc(NS(=O)(=O)c3ccccc3)ccc2OC[C@H](C)NC[C@H]1C	/	/	11	/	/	/	/
O=C(O)C[C@H]1C[C@H]2c3cc(NC(=O)CC4CC4)ccc3O[C@H]2[C@@H](CO)O1	-1	-22	4	/	/	/	/
SMILES	C diff growth	T cruzi growth-1	Pf Dd2 inh	T cruzi growth-2	T cruzi growth-3	NIH3T3 tox	NIH3T3 tox 2
O=C(C1CCC1)N1CC2(C1)[C@H](c1ccccc1)[C@H](CO)N2CCC(F)(F)F	0	/	25	/	/	/	/
O=S(=O)(c1ccccc1)N1CCCCN2[C@H](C1)[C@H](c1ccc(C#Cc3cccnc3)cc1)[C@@H]2CO	22	114*	-56	105*	67	15	49*
Cc1ccc(-c2ccccc2[C@@H]2[C@H](C#N)N(C(=O)Cc3cccnc3)[C@H]2CO)cc1	-10	/	-38	/	/	/	/
COC(=O)C[C@@H]1C[C@@H]2c3cc(NC(=O)CN(C)C)ccc3O[C@@H]2[C@@H](CO)O1	/	-21	14	/	/	/	/
O=C(CC1CC1)Nc1ccc2c(c1)[C@H]1C[C@@H](CC(=O)N3CCCCC3)O[C@@H](CO)[C@H]1O2	0	86	-16	/	/	/	/
COc1ccc(C#Cc2ccc([C@H]3[C@@H](CO)N4CCCCN(C(=O)Nc5ccccc5F)C[C@@H]34)cc2)cc1	-8	140*	-79	?	114*	?	40*
Cc1noc(C)c1S(=O)(=O)Nc1ccc2c(c1)C(=O)N([C@@H](C)CO)C[C@@H](C)[C@H](CN(C)S(=O)(=O)c1ccc(Cl)cc1)OCCCC[C@@H](C)O2	10	90	-69	/	/	/	/
COc1ccc(C#Cc2ccc3c(c2)O[C@H](CN(C)C(=O)Nc2cccc(OC)c2)[C@H](C)CN([C@H](C)CO)S3(=O)=O)cc1	/	98*	-78	105*	111*	1	11
COc1cccc(S(=O)(=O)N(C)C[C@H]2Oc3ncc(C#CC(C)C)cc3C(=O)N([C@@H](C)CO)C[C@H]2C)c1	-7	109*	-13	82	70	23	49*
C[C@H](CO)N1C[C@H](C)[C@H](CN(C)C(=O)Nc2ccccc2)Oc2cc(C#Cc3ccccc3)ccc2S1(=O)=O	-19	118*	-70	107*	81	21	14
C[C@@H]1CN([C@@H](C)CO)S(=O)(=O)c2ccc(C3=CCCC3)cc2O[C@@H]1CN(C)S(C)(=O)=O	/	-36	17	/	/	/	/
C[C@H](NC(=O)C[C@H]1CC[C@@H]2[C@H](COC[C@@H](O)CN2C(=O)Nc2cccc(Cl)c2)O1)c1ccccc1	57	32	1	/	/	/	/
O=C(C[C@H]1CC[C@@H]2[C@H](COC[C@H](O)CN2Cc2ccc(Oc3ccccc3)cc2)O1)Nc1nccs1	71	133*	-31	103*	34	1	52*
